High-throughput results: PubChem, National Center for Advancing Translational Sciences (NCATS)
Hits are enriched below; roughly 8% of the tested compounds scored in any of these assays.
LASV entry inh: blocks Lassa virus binding or cell entry; Lassa virus pseudotyped entry inhibition, cell-based qHTS; AID 720533; 18,000 compounds, 4.1% hits; Potency, µM (top dose mostly 49.2 µM), for the others: at the top dose activity change, negative = inhibition, hits mostly inhibitors
MARV entry inh: Marburg virus entry inhibition | Marburg virus pseudotype entry/binding inhibition, cell-based | Potency, µM (top dose mostly 49.2 µM), inactives show top-dose activity change, negative = inhibition, hits mostly inhibitors | 18,000 compounds, 6.5% hits
An asterisk follows results filed as active; ? = inconclusive; / = no result shown; ! = a repeat was not active; [ ] = remark or other dose. Calls follow the shape of the full dose curve; tested in HEK293 cells. % is scaled to controls: 0 for no effect and ±100 for the full control effect; potency is read from the fitted curve at half-maximal effect.

SMILES	LASV entry inh	MARV entry inh
Cc1nc2ccc(C(=O)NCC3CCC4(CCN(Cc5cccnc5)CC4)O3)cc2nc1C (centres undefined)	-14%	?
CCCOC(=O)c1cc(O)c(O)c(O)c1	-22%	25µM*
O=C1/C(=C\c2ccccc2)C[C@@]2(O)[C@H]3Cc4ccc(O)c5c4[C@@]2(CCN3CC2CC2)[C@@H]1O5	3.5µM*	11µM*
C/C1=C2N=C(/C=C3N=C(/C(C)=C4\[N-]C(C(CC(N)=O)C4(C)CCC(=O)NCC(C)OP(=O)([O-])OC4C(CO)OC(n5cnc6cc(C)c(C)cc65)C4O)C4(C)N=C1C(CCC(N)=O)C4(C)CC(N)=O)C(CCC(N)=O)C\3(C)C)C(CCC(N)=O)C/2(C)CC(N)=O.[CH3-].[Co+3] (centres undefined)	2.5µM*	3.2µM*
NC(=O)c1cccc(Nc2nccc(Nc3cccc(F)c3)n2)c1	32%	-60%
CC1O[C@@H](O[C@@H]2C(O)C[C@H](O[C@@H]3C(O)C[C@@H](OC4CC[C@@]5(C)C6CC(O)[C@@]7(C)C(C8=CC(=O)OC8)CC[C@@]7(O)C6CC[C@@H]5C4)OC3C)OC2C)CC(O)[C@H]1O (some centres undefined)	1µM*	0.56µM*
CCCC[C@@H]1CN2[C@@H](CC[C@H](C)[C@@H]2c2ccc(Br)cc2)C(=O)O1	5%[8.59 µM]	5%[8.59 µM]
C[C@H]1N[S+](=O)([O-])c2ccc(Br)cc2O[C@@H]1c1ccccc1	16%	8%
CC=COC(=O)N[C@@H](c1ccccc1)[C@]1(C(C)=O)CCCC1=O	/	-6%[8.59 µM]
COc1ccc2c(c1)OCc1c-2oc2cc(OC)ccc12	4%	54%
CCC(=O)O[C@]1(c2ccccc2)CCN(C)C[C@H]1C	-4%	7%
C=C1c2cccc(C(F)(F)F)c2O[C@H](C(=O)OCC)[C@@H]1CCC(C)C	4%	-12%
CN(Cc1cnc2nc(N)nc(N)c2n1)c1ccc(C(=O)N[C@@H](CCC(=O)O)C(=O)O)cc1	0%	15%
CNC(=O)c1cccc(C#Cc2cncnc2Nc2ccc(OCc3cccc(F)c3)c(Cl)c2)c1	/	2.5µM*
COCCN1C(=O)NC(CCc2ccccc2)C(C(C)=O)=C1C (centres undefined)	11%[8.59 µM]	5%[8.59 µM]
O=C(c1ccccc1)[C@@H]1O[C@@H]1c1ccccc1	-19%[8.59 µM]	41%[8.59 µM]
COc1cc2c(C=O)c3c4c(cc(OC)c(OC)c4c2cc1OC)CCN3C	16µM*	?
CCCCCC(=O)N1C[C@H](O)[C@@H](n2cc(-c3ccc(F)cc3)nn2)C[C@H]1c1ccc(C)cc1	-30%	?
Fc1ccc(-c2c(-c3ccncc3)nc3n2CCS3)cc1	34%	?
CCOC(=O)CN1C(=O)[C@]2(O[C@H](C)CC3=CCCC32)c2c(Br)cccc21 (some centres undefined)	-7%[8.59 µM]	?
O=[S+]1([O-])C[C@H](N2CCN(CCO)CC2)[C@H](COCc2ccccc2)N1	9%	33%
COc1c(O)cc2c(=O)oc3c(OC)c(O)cc4c(=O)oc1c2c34	-1%	-12%
CCCCCCCCCCCCCCCCOP(=O)([O-])OCC[N+](C)(C)C	9%	-10%
COc1cc(O)c2c(c1)oc(=O)c1c3cc(O)c(O)cc3oc21	?	11µM*
CC(=O)OC1CC(OC(C)=O)[C@]2(C)C(CC(OC(C)=O)[C@]3(C)C2CC[C@@]2(C)C(c4ccoc4)C[C@H]4O[C@]432)C1(C)C (some centres undefined)	-2%	-22%
SMILES	LASV entry inh	MARV entry inh
CCn1c(=O)[nH]c2ccccc21	-2%	8%
CCCCCC(=O)N1C[C@H](O)[C@@H](n2cc(C3CC3)nn2)C[C@H]1c1ccc(OC)cc1	8%	13%
CCN(CC)CCOC(=O)c1ccc(N)cc1	6%	-12%
C[C@H]1CCC/C=C/C2C[C@H](O)C[C@H]2[C@H](O)/C=C/C(=O)O1 (some centres undefined)	0.63µM*!	0.63µM*
COC(=O)c1ccc(C(=O)NCC2Cc3cc(F)cc(-c4cncnc4)c3O2)cc1 (centres undefined)	-10%	-5%
[O][C@H]1[C@@H](O)[C@@H](CO)O[C@@H](O[C@@H]2[C@@H]3OC[C@H]2O[C@H](O[C@@H]2[C@@H](O)[C@H](C[C@@H]4[C@@H]5OC[C@H]4O[CH][C@@H]5O)O[C@H](CO)[C@@H]2OS(=O)(=O)O)[C@@H]3OS(=O)(=O)O)[C@@H]1O	-6%	11µM*
COC(=O)[C@@H]1[C@@H](c2ccccc2)NC(=O)N(CCc2cc(OC)c(OC)c(OC)c2)[C@@H]1C	-7%[8.59 µM]	-31%[8.59 µM]
C[C@H]1CN(c2ccc(Br)cc2)C(=O)[C@H]1CC(=O)Nc1ccccc1	9%	24%
COC(=O)CC=C[C@@H](C)[C@@H](Cc1ccccc1Br)OC	/	-4%[8.59 µM]
CCn1c(-c2nonc2N)nc2c(C#CC(C)(C)O)ncc(OCC3CCCN3)c21 (centres undefined)	/	1.3µM*
CC(O)C(C)OC(=O)[C@@H]1C[C@@H]2c3cccc4c3c(cn4C(C)C)C[C@H]2N(C)C1 (some centres undefined)	?	13%
C=CCN1c2ccccc2[C@]23CCC(=O)N(CC(=O)OC)C2=NC(C(=O)OC)=C(C(=O)OC)[C@H]13	13%[8.59 µM]	18%[8.59 µM]
CCN1/C(=C/C=C/c2sc3ccccc3[n+]2CC)Sc2ccccc21	2.5µM*	2.8µM*
CC(=O)O[C@H]1C[C@H](O[C@H]2[C@@H](O)C[C@H](O[C@H]3[C@@H](O)C[C@H](OC4CC[C@@]5(C)C(CC[C@@H]6[C@@H]5CC[C@]5(C)[C@@H](C7=CC(=O)OC7)[C@@H](O)C[C@]65O)C4)O[C@@H]3C)O[C@@H]2C)O[C@H](C)[C@H]1O[C@@H]1O[C@H](CO)[C@@H](O)[C@H](O)[C@H]1O (some centres undefined)	2.8µM*	?
CCCCCC(=O)N1C[C@H](n2cc(COC(=O)c3ccccc3)nn2)[C@@H](O)C[C@H]1c1ccccc1	-16%	?
CC1(C)CN(Cc2ccccc2)C(=O)[C@@H]1CC(=O)Nc1ccc(Br)cc1	-10%	-28%
CCC(O)CNC(=O)c1cnn(-c2ncc3c(n2)-c2ccc(OC)cc2CC3)c1C1CC1 (centres undefined)	8%	0%
COc1cccc([C@H]2Oc3ccc(OC)cc3C(=NO[C@@H](C)c3cc(-c4c(C)cc(C)cc4C)no3)[C@H]2O)c1	10%[8.59 µM]	5%[8.59 µM]
OCc1cc(C(O)CNCCCCCCOCCCCc2ccccc2)ccc1O (centres undefined)	?	16µM*
COc1ccc(O[C@H]2C=C[C@@H](c3ccccc3)O[C@H]2COC(=O)CCC(C)=NO[C@@H]2O[C@H](COC(C)=O)[C@@H](OC(C)=O)[C@H](OC(C)=O)[C@@H]2OC(C)=O)cc1	7%[8.59 µM]	-23%[8.59 µM]
CC1=C[C@H](O)CC(C)(C)[C@H]1/C=C/C(C)=C/C=C/C(C)=C/C=C/C=C(C)/C=C/C=C(C)/C=C/C1=C(C)C[C@@H](O)CC1(C)C	0%	18%
Cc1ccc(S(=O)(=O)/C=C/C#N)cc1	7.1µM*	2.8µM*
C=CCOC(=O)C1=C(C)N(CC)C(=O)NC1c1ccccc1 (centres undefined)	5%[8.59 µM]	-5%[8.59 µM]
CC(=O)c1ccc(C(=O)NCC2Cc3cccc(-c4ncccn4)c3O2)cc1 (centres undefined)	4%	?
CO[C@H]1[C@H](NC(=O)c2ccsc2)c2ccccc2C12CCN(Cc1cnn(C)c1C)CC2	0%	4%
SMILES	LASV entry inh	MARV entry inh
O=c1n(CCCN2CCN(c3cccc(Cl)c3)CC2)nc2ccccn12	0%	10%
COC(=O)CC1C2(C)CC34OC5(C)O[C@@]6(C7/C(=C(/OC)C(C)C)C(=O)OC(c8ccoc8)[C@@]7(C)C(OC(=O)C(C)C)C(OC)[C@]6(O5)[C@@]13C)C(OC)[C@]4(OC)C2OC(C)=O (some centres undefined)	?	7.1µM*
CCc1ccc(OCc2ccccc2C(=O)Nc2ccc3nc(C)cc(N)c3c2)cc1	7.1µM*	4µM*
C[C@H]1[C@H]2Cc3ccc(O)cc3[C@]1(C)CCN2CCc1ccccc1	32µM*	18µM*
CCCCC(O)c1ccccc1 (centres undefined)	-14%	4%
OC(CN1CCN(c2cccc(Cl)c2)CC1)C(c1ccccc1)c1ccccc1 (centres undefined)	28µM*	35µM*
COc1ccc(C=C2c3ccccc3C(=O)c3ccccc32)cc1O	?	1µM*
CN(C)CCCn1c(-c2nonc2N)nc2cnccc21	-12%	?
C#CCN1C(=O)[C@]2(O[C@H](C)CC3=CCCC32)c2c(Br)cccc21 (some centres undefined)	37%[8.59 µM]	-15%[8.59 µM]
O=C(/C=C/c1ccc(O)c(O)c1)OC(Cc1ccc(O)c(O)c1)C(=O)O (centres undefined)	-5%	8.9µM*
COC(=O)[C@H](Cc1ccccc1)NC(=O)[C@@H](N)CC(=O)O	3%	22%
COC1=C[C@@H](C(=O)N[C@H]2CCCC[C@H]2NC(C)=O)[C@@H](C)[C@H](c2ccccc2)CC1=O	?	-13%[8.59 µM]
